Screens deposited in PubChem by Broad Institute.
NOMO-1 viab – NOMO-1 AML cell viability reduction, primary screen, STK33 inhibitor project, CellTiter-Glo luminescence | NOMO-1 AML viability, 72 h | inhibition, % (test concentration not listed) | actives 7.5% (n = 37,000); in the data active means inhibition above about 80%; inconclusive means no clear call, values can overlap the other calls
Shh pathway inh – Hedgehog pathway signaling inhibitors, primary screen, luminescence, Shh-LIGHT2 cells, Gli-luciferase; Shh-LIGHT2 Gli-luciferase reporter, 30 h; inhibition, % (concentration not given with the values); actives 2.1% (n = 22,000); AID 2313, 2010;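 active means mean inhibition across valid replicates above about 65%, limit read from the data; inconclusive means mean under the limit, yet half or more replicates past it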;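 further: pathway switched on by Shh-conditioned medium diluted 1 in 25 in low serum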
MITF inh – inhibitors of MITF, primary screen, MITF inhibitor project, cell-based, luminescence; actives 0.28% (n = 37,000); inhibition, % (concentration not given with the values); TRPM1 promoter luciferase, 24 h; in the data active means inhibition above about 85%; inconclusive means no clear call, values can overlap the other calls; inactive means below about 68%;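 further: human melanocyte line stably carrying TRPM1 promoter luciferase reporter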
Active calls of the source: *; u = inconclusive; x = not tested or not shown. Sampled rows, rich in hits. Any-hit rate of the full collection: about 7.9%.

SMILES	NOMO-1 viab	Shh pathway inh	MITF inh
CS(=O)(=O)N(CC(=O)Nc1cccc([N+](=O)[O-])c1)c1ccc(F)c(Cl)c1	22.0	x	-3.2
C[C@@H]1CN([C@H](C)CO)C(=O)c2cc(NC(=O)Cc3cn(C)c4ccccc34)ccc2O[C@H]1CN(C)Cc1ccc(-c2ccccc2)cc1	95.7*	x	21.3
COc1ccc(CN(C)C[C@H]2Oc3c(NC(=O)Nc4ccc(C(F)(F)F)cc4)cccc3C(=O)N([C@H](C)CO)C[C@@H]2C)cc1	94.3*	-89.2	25.2
NC(=O)c1ccccc1NCC(=O)c1ccc(F)cc1	73.2	-8.2	-7.9
COc1ccc(S(=O)(=O)N(C)C[C@H]2Oc3c(NC(=O)c4ccc(-c5nccs5)cc4)cccc3C(=O)N([C@@H](C)CO)C[C@H]2C)cc1	6.7	-19.2	3.6
COc1ccc(NC(=O)Nc2cccc3c2O[C@H](CN(C)Cc2ccc(C(F)(F)F)cc2)[C@@H](C)CN([C@@H](C)CO)C3=O)cc1	84.8*	-14.1	6.9
COC(=O)c1ccccc1NC(=O)c1ccc(Cl)c(S(=O)(=O)Nc2ccc(C)cc2C)c1	6.9	x	12.1
Cc1ccc(-n2c(SCC(=O)Nc3ccc(F)c(F)c3)nnc2-c2ccc(Cl)cc2)cc1	u	x	4.0
C[C@H](CO)N1C[C@H](C)[C@H](CN(C)Cc2ccc(Oc3ccccc3)cc2)Oc2ccc(NC(=O)C3CCCCC3)cc2CC1=O	47.7	18.4	8.1
C[C@H](CO)N1C[C@H](C)[C@H](CN(C)C(=O)Nc2ccc(F)cc2)Oc2ccc(NC(=O)Nc3ccc(C(F)(F)F)cc3)cc2C1=O	111.5*	69.3*	48.6
COc1ccc(S(=O)(=O)Nc2ccc3c(c2)C(=O)N([C@@H](C)CO)C[C@@H](C)[C@H](CN(C)Cc2ccc(C(F)(F)F)cc2)O3)cc1	113.5*	-4.8	15.5
Cc1noc(C)c1S(=O)(=O)Nc1ccc2c(c1)C(=O)N([C@H](C)CO)C[C@H](C)[C@@H](CN(C)Cc1ccc(C(=O)O)cc1)OCCCC[C@@H](C)O2	-20.8	4.9	-7.7
C[C@@H]1CN([C@H](C)CO)C(=O)Cc2cc(NC(=O)Nc3ccc4c(c3)OCO4)ccc2O[C@@H]1CN(C)Cc1ccc(-c2ccccc2)cc1	72.8	40.7	37.7
C[C@@H]1CN([C@H](C)CO)C(=O)Cc2cc(NC(=O)Nc3cccc4ccccc34)ccc2O[C@@H]1CN(C)Cc1ccc2c(c1)OCO2	115.8*	31.9	24.4
C[C@H]1CN([C@@H](C)CO)C(=O)Cc2cc(NC(=O)C3CCCCC3)ccc2O[C@@H]1CN(C)Cc1ccc(-c2ccccc2)cc1	54.7	-8.7	18.2
COc1cc2c(cc1NC(=O)COc1ccc(Br)cc1Cl)oc1ccccc12	127.7*	x	-3.9
Cc1ccc(S(=O)(=O)N(C)C[C@H]2Oc3ccc(NC(=O)Nc4ccc(C(F)(F)F)cc4)cc3C(=O)N([C@@H](C)CO)C[C@@H]2C)cc1	-5.2	x	-7.2
C[C@@H]1CN([C@@H](C)CO)C(=O)Cc2cc(NC(=O)CCC(F)(F)F)ccc2O[C@@H]1CN(C)S(=O)(=O)c1ccccc1	17.5	-15.7	-1.6
COc1ccc(S(=O)(=O)N(C)C[C@@H]2Oc3ccc(NC(=O)C4CCCCC4)cc3C(=O)N([C@@H](C)CO)C[C@H]2C)cc1	18.9	x	6.5
COc1ccc(NC(=O)Nc2cccc3c2O[C@H](CN(C)Cc2ccc(C(=O)Nc4ccccc4N)cc2)[C@@H](C)CN([C@H](C)CO)C3=O)cc1	128.3*	x	-10.9
C[C@@H]1CN([C@H](C)CO)C(=O)c2cccc(NC(=O)Nc3ccc(C(F)(F)F)cc3)c2O[C@@H]1CN(C)C(=O)Nc1ccc(F)cc1	71.6	6.6	7.1
Cc1cc(OCC(=O)Nc2ccc(O)c(-c3nc4ccccc4s3)c2)ccc1Cl	55.6	x	25.2
C[C@@H]1CN([C@H](C)CO)C(=O)Cc2cc(NC(=O)Cc3cn(C)c4ccccc34)ccc2O[C@H]1CN(C)Cc1ccc(-c2ccccc2)cc1	u	-38.7	23.5
O=C(CC1(O)C(=O)Nc2ccc(Cl)cc21)c1ccccn1 (stereo not given)	42.7	x	5.5
O=C(NCCN1CCOCC1)C(=O)Nc1cccc(F)c1	3.8	x	-60.0
COc1ccc(CN(C)C[C@@H]2Oc3c(NC(=O)Nc4ccc(C(F)(F)F)cc4)cccc3C(=O)N([C@H](C)CO)C[C@H]2C)cc1	104.5*	33.8	46.3
C[C@@H]1CN([C@@H](C)CO)C(=O)c2cc(NS(C)(=O)=O)ccc2O[C@H]1CN(C)S(=O)(=O)c1cn(C)cn1	9.0	x	0.0
COc1ccc(NC(=O)Nc2cccc3c2O[C@@H](CN(C)Cc2ccc(C(=O)O)cc2)[C@@H](C)CN([C@H](C)CO)C3=O)cc1	17.7	-40.2	-0.3
Cc1cc(N(CC(=O)Nc2cccc([N+](=O)[O-])c2C)S(C)(=O)=O)ccc1Br	7.1	x	9.7
